Several values for one entry are separate records, joined by “and”; a condition that tells them apart may be missing. Identical values can stand only once. About 1,700 (0.5%) of roughly 340,000 compounds were called active. No stated cut-off is given here; in the data, active means inhibition above about 40%; inactive means the rest. What follows is part of a selection rich in actives, with near analogues and random picks from the rest.
Target: Cysteine protease ATG4B (Homo sapiens) (UniProt Q9Y4P1)
Assay: ATG4B protease inhibitors, primary screen, biochemical, fluorescence, uHTS (AID 504462)
Conditions: ATG4B cleavage of LC3-PLA2, NBD-HPC fluorescence, 1 h; at 8.33 µM; stronger effect = higher value

Cysteine protease ATG4B (Homo sapiens), sequence (Q9Y4P1 whole entry, looked up): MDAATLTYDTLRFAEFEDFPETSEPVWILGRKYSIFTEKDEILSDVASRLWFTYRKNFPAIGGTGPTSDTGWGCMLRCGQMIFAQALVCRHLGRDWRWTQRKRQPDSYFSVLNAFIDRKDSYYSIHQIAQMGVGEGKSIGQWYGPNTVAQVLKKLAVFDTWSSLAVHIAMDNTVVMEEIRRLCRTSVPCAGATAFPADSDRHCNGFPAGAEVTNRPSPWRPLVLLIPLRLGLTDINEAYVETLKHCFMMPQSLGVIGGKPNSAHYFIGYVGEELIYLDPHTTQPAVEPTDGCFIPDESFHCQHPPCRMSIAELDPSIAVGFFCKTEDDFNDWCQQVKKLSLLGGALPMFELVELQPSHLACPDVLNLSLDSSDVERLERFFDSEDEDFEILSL

inhibition, active:
Cc1ccc(-n2c(SCC(=O)N/N=C/C=C/c3ccccc3[N+](=O)[O-])nc3ccccc3c2=O)cc1 54.4%
O=C1C(=O)N(CC2COc3ccccc3O2)c2ccccc21 (configuration not stated) 72.1%
COc1cccc(Cn2cc(/C=N/NC(=O)c3cc(O)cc(O)c3)c3ccccc32)c1 47.7%
Oc1c(Cl)cc(Cl)c(Cl)c1Cc1c(O)c(Cl)cc(Cl)c1Cl 87.4%
Cc1cccc(NC(=S)Nc2ccc(Cl)c(Cl)c2)c1 41.4%
CCCC1=Nc2cc(C(=O)NCc3ccco3)ccc2Sc2ccccc21 40.2%
O=C1c2ccccc2C(=O)N1Cc1cc(-c2ccccc2Cl)no1 56.3%
Cc1ccc(NC(=O)CC2S/C(=N/N=C3\CCCc4ccccc43)NC2=O)cc1 (configuration not stated) 41.3%
O=C(Nc1nnc(SCc2ccccc2Cl)s1)c1cccc([N+](=O)[O-])c1 71.7%
COc1cccc(/C=N/Nc2ccc(S(=O)(=O)Nc3ccccc3C(=O)O)cc2[N+](=O)[O-])c1O 42.3%

inhibition, inactive:
COc1ccc(/C=C2\N=C3CCCN3C2=O)cc1 0.67%
CC(C)CC(=O)NC(=S)Nc1ccc(F)cc1F 0.36%
CCN1C(=O)/C(=C\N2CCN(c3cccc(Cl)c3)CC2)SC1=S 1.01%
CN1CCN(Cc2nc3cc(NC(=O)COc4ccc([N+](=O)[O-])cc4)ccc3n2C)CC1 -4.73%
COc1ccc(C)cc1NC(=O)CSc1nnc2ccc(-c3ccccn3)nn12 -1.16%
COc1ccc(N(CC(=O)Nc2ccc(C)cc2C)S(=O)(=O)c2ccccc2[N+](=O)[O-])c(OC)c1 -12.7%
Cc1cc(C)nc(-n2ncc3c2CC(c2ccc(C(C)C)cc2)CC3=O)n1 (configuration not stated) -17.4%
COc1ccc(NS(=O)(=O)c2cc(NC(=O)COc3ccccc3F)ccc2OC)cc1 -14.9%
COc1ccc(C(=O)NC(C)Cn2nc(C)cc2C)cc1OC1CCN(C(C)=O)CC1 (configuration not stated) 3.85%
Cc1cccc(C)c1N1CCN(S(=O)(=O)N2CCOCC2)CC1 19.1%
NC(=O)c1ccc(Nc2ccc3c(c2)CCC3)c([N+](=O)[O-])c1 29.8%
Cc1ccc(-c2csc(-c3c[nH]c4ccccc34)n2)cc1 4.81%
COc1ccc(NC(=O)C(CC(C)C)NS(=O)(=O)c2ccc3c(c2)CCN3C(C)=O)cc1OC (configuration not stated) -5.12%
Cc1cc(C(=O)N/N=C/c2ccc(O)c([N+](=O)[O-])c2)c(C)n1-c1ccc(F)cc1 23.4%
CCN1C[C@@H]2[C@@H]3C(=O)N(Cc4ccccc4)C(=O)[C@@H]3[C@](C)(C1=O)N2C(=O)c1ccc(C(C)(C)C)cc1 -18.2%
Cc1ccc(C)c(NC(=O)C(c2ccccc2)N2CCN(CC(=O)NC3CC3)CC2)c1 (configuration not stated) 8.15%
CC1(C)Cc2cccc(OCC(=O)Nc3nccs3)c2O1 -9.2%
O=C1C[C@@H]2c3c(cccc3CN1Cc1ccccc1)C[C@@H](O)[C@H]2O 0.85%
CCSC(C)CC1C/C(=N/O)c2c(C)noc2C1 (configuration not stated) -1.06%
CCCC1=Nc2cc(C(=O)NCCN3CCCC3)ccc2Sc2ccccc21 3.01%
O=C(NCCS(=O)(=O)c1ccc(Br)cc1)c1ccccc1Cl 4.71%
COc1cccc(NC(=O)C/C(C)=N/NC(=O)C2CCCCC2)c1 1.29%
Cc1c(Cl)cccc1NC(=O)NCCCN1CCCC1=O 2.74%
CCc1ccc(/C=C2\SC(N3CCOCC3)=NC2=O)cc1 -5.05%
O=C(c1ccc(S(=O)(=O)N2CCCC2)cc1)N1CCN(c2ccccc2F)CC1 0.98%
CCCCn1c(N)c(N(CC)C(=O)c2ccccc2C(F)(F)F)c(=O)[nH]c1=O 1.66%
C#CCOCCOCCOCCNc1nc(N2CCN(C(=O)[C@H](CCCN=C(N)N)n3cc(C(N)[C@@H](C)CC)nn3)CC2)nc(N2CCN(C(=O)[C@H](CO)n3cc([C@@H](N)C(C)C)nn3)CC2)n1 (some centres not stated) -2.36%
O=C(CSc1nnc(-c2cccs2)n1Cc1ccccc1)N1CCc2ccccc2C1 31.5%
O=C(OCc1cc(Cl)ccc1OC(F)F)c1cccnc1 -2.74%
COc1ccc(NC(=O)CNc2cc(S(=O)(=O)N3CCOCC3)ccc2N2CCOCC2)c(OC)c1 -0.66%
CCCCN(C1CCS(=O)(=O)C1)S(=O)(=O)c1ccc(C(C)C)cc1 (configuration not stated) 6.86%
CC(C)Cc1ccc(C(C)C(=N)N)cc1 (configuration not stated) 8.66%
COc1ccc(C)cc1N(C)C(=O)c1coc(=O)c2ccccc12 -10%
O=C(N/N=C\c1ccc(Br)cc1)c1ccc(Cn2cccn2)o1 -3.61%
COC(=O)c1c(NC(=O)CN(c2ccc(C)c(C)c2)S(C)(=O)=O)sc2c1CCCC2 -3.55%
Cc1ccc(C(=O)C[n+]2cc(-c3ccccc3)n3c2CCCCC3)cc1 10.8% and 3.23%
Cc1cccc(N2CCN(C(c3ccc(N(C)C)cc3)c3nnnn3C(C)(C)C)CC2)c1C (configuration not stated) -1.38%
O=C(CSc1ncn[nH]1)Nc1nc(-c2cccc([N+](=O)[O-])c2)cs1 -6.82%
OC(CNCc1ccc(Cl)c(Cl)c1)c1ccccc1 (configuration not stated) 40%
CC(=O)Nc1ccc(NC(=O)CSc2nnnn2-c2ccccc2F)cc1 2.29%
COc1ccc2c(c1)CCc1c(C(=O)N3CCCC3)noc1-2 -6.35%
Cc1ccc(-c2ccc(=O)n(Cc3ccc(F)cc3Cl)n2)cc1 17.9%
O=C(COc1cc(Cl)c(Cl)cc1Cl)NC(=O)NC1CCCC1 -1.73%
CSc1nc(-c2ccco2)nn1C(=O)c1ccccc1Cl 0.74%
Cc1c(Cl)cccc1NC(=O)CC1SC(=NCC2CCCO2)NC1=O (configuration not stated) 1.67%
O=C(c1ccco1)N1CCN(CC(=O)N(C2CCCCC2)C2CCS(=O)(=O)C2)CC1 (configuration not stated) 0.94%
COCCCNC(=O)C1CCN(c2ccc(N3CCOCC3)nn2)CC1 -8.6%

— PubChem BioAssay AID504462 (Sanford-Burnham Center for Chemical Genomics, 2011)
